Compound activity as filed in PubChem BioAssay.
Most compounds without a hit are left out; they make up all but 4.1% or so of the library.
DAX1 inh-1 – NR0B1 (DAX1) inhibition. HEK293 Gal4-DAX1 luciferase reporter, luminescence. inhibition, % at 6.75 µM. actives 0.99% (n = 340,000);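 active means inhibition above the mean over all tested compounds plus 3 SD, cut at about 4.2% in these data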;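 further: 0% = DAX1-transfected cells with DMSO and 100% = empty-vector control cells with DMSO; inhibition shows as a rise in luminescence from relieved DAX1 repression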
DAX1 inh-2 – inhibitors of DAX1 repression of SF-1 activated StAR promoter; inhibition, % at 6.8 µM; HEK293T StAR-luciferase reporter, SF-1/DAX-1 repression relief; actives 1.1% (n = 370,000);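 active means inhibition above the mean over all tested compounds plus 3 SD, cut at about 3.6% in these data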;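 further: 0% = DAX-1 cells with DMSO and 100% = cells lacking DAX-1 with DMSO; higher inhibition means more luminescence from relief of DAX-1 repression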
hgDAF-12 ag – hgDAF-12 agonism, primary luciferase screen; activation, % at 6.8 µM; actives 1.8% (n = 370,000); HEK293 GAL4-hgDAF12 UAS-luciferase reporter, agonist luminescence; normalized to butyrate control;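 active means activation above a cutoff set at the mean of all screened compounds plus 3 SD, cut at about 10% in these data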;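 further: 0% = DMSO wells and 100% = sodium butyrate wells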
hcDAF12 agonist – activators of H. contortus DAF-12 nuclear receptor; activation, % at 6.8 µM; actives 1.4% (n = 370,000); HEK293 hcDAF-12 lit1-tk-luc reporter, luminescence; 0% DMSO, 100% Δ7-dafachronic acid;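 active means activation above the mean of all tested compounds plus 3 SD, cut at about 5.5% in these data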;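 further: 100% = response to 3 µM Δ7-dafachronic acid high control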
ssDAF-12 act – activators of S. stercoralis DAF-12 nuclear receptor | HEK293 ssDAF-12/GRIP1 lit1-tk-luc reporter, luminescence; % of 3 µM dafachronic acid response | activation, % at 6.8 µM | actives 1% (n = 370,000) | AID 652126;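 active means activation above the mean over all tested compounds plus 3 SD, cut at about 0.9% in these data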;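 further: 0% = DMSO-only wells and 100% = 3 µM delta7-dafachronic acid wells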
hgDAF12 ag – confirmation of H. glycines DAF-12 agonists | actives 80% (n = 3,300) | HEK293 GAL4-hgDAF12 luciferase reporter, agonist mode; percent of butyrate response | activation, % at 6.8 µM | shares compounds with hgDAF-12 ag;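 active means mean activation over triplicate wells above the hit cutoff derived from the earlier primary screen, cut at about 11% in these data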;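 further: 0% = DMSO low control and 100% = 2 mM sodium butyrate high control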
LXRb DAF12 ctr – LXR-beta agonism as DAF-12 counter-screen; shares compounds with hgDAF-12 ag; HEK293 Gal4-LXR luciferase reporter, 24 h; activation, % at 6.8 µM; 3,300 tested, under 10 active; AID 743051;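 active means mean activation of the triplicate above a set limit carried over from the primary screen, none filed active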
Target sequence (P55055 whole entry, looked up, the tested form may be a part): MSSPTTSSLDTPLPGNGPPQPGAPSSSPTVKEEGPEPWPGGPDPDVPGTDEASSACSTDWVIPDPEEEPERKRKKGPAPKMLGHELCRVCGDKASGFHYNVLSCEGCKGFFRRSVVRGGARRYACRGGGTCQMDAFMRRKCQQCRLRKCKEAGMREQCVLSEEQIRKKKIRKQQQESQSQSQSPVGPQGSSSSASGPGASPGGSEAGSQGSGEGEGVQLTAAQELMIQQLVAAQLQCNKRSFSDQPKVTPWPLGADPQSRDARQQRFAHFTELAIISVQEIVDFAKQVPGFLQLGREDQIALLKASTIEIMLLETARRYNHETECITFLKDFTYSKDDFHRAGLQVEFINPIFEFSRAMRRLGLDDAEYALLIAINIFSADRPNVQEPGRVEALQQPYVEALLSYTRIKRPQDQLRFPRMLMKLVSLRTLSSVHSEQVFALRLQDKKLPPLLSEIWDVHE
An asterisk follows results filed as active; x = not tested or not shown.

SMILES	DAX1 inh-1	DAX1 inh-2	hgDAF-12 ag	hcDAF12 agonist	ssDAF-12 act	hgDAF12 ag	LXRb DAF12 ctr
O=C(NCc1ccccc1)c1cccc(COc2ccc3c(c2)CCC3)c1	-4	2	21*	3	-1	17*	1
COc1cccc(-c2cc(C(=O)Nc3cccnc3)no2)c1	0	1	15*	1	0	21*	0
COc1ccc(CC(=O)NCc2n[nH]c(=S)n2-c2ccc(F)cc2)cc1	1	0	-6	0	-1	x	x
O=c1nc2c(O)cccn2c2c1c(=O)[nH]c1ccccc12	1	1	-1	3	-1	x	x
Nc1ccccc1Sc1ccc(C(=O)c2ccccc2C(=O)O)cc1[N+](=O)[O-]	2	1	2	0	-1	x	x
C=CCNc1ncnc2c1cnn2-c1cccc(C)c1	2	6.3*	17*	2	-1	16*	1
c1cc(-c2cc3cc(N4CCOCC4)ccc3o2)cs1	4.8*	3	15*	5	0	14*	1
CN(C)c1cccc(/C=C2\CC3(OC(=O)c4ccccc4)CCCN2C3)c1 (stereo unspecified)	x	0	22*	-1	-1	0	0
Cc1ccccc1CN1CCCCC(NC(=O)c2ccccc2)C1=O (stereo unspecified)	x	-2	2	-1	-2	x	x
COc1ccc(C(=O)NCC2CCN(C(=O)C(=O)c3cccs3)CC2)c(OC)c1	x	0	0	-2	-1	x	x
Nc1ncnc(NCc2ccccc2)c1[N+](=O)[O-]	1	-1	7	0	-2	x	x
COc1ccc(-c2c(Cc3ccccc3)nc(NC(=O)c3ccccc3)n2Cc2ccccc2)cc1	x	1	0	-2	-2	x	x
Cc1ccc(C(=O)Nc2nnc(-c3ccco3)o2)cc1	-2	3	14*	5	0	10	0
CCOc1ccc(-c2cnc3cccnn23)cc1	x	4	15*	4	0	11*	0
Cc1ccc(/C=C\c2nccc3c2[nH]c2ccccc23)cc1	2	4.5*	15*	4	1	8	0
COC(=O)[C@]12C[C@H](CC(=O)NCc3cccs3)C(=O)N(Cc3ccccc3)C1=C[C@H](C(C)C)O[C@@H]2C1CC1	x	0	5	-2	-1	x	x
CCN(CC)c1nc(C)nc2c1nnn2Cc1ccccc1	x	0	-4	-2	-2	x	x
Cc1ccc(CNC(=O)O[C@H]2CC[C@@]34CCCN3C(=O)CCC[C@H]4[C@H]2C)o1	x	x	-2	-2	-1	x	x
CCCCNC(=O)C[C@@H]1C(=O)N(Cc2ccc(OC)cc2)C2=CCN(C(=O)OC(C)(C)C)C[C@]21C(=O)OCC	x	-1	-1	-2	-1	x	x
Nc1nc2ccc(O)cc2s1	-2	0	-3	-1	-1	x	x
O=C(O)c1cc(-c2cccs2)[nH]n1	1	0	15*	0	0	1	0
CCC(C)NC(=O)c1cc(-c2ccccc2O)on1 (stereo unspecified)	1	3	14*	3	-1	9	0
Cc1cc(/C=N/NC(=O)c2ccccc2F)c(C)n1-c1ccccc1	3	3	14*	4	1	17*	1
C/C(=N\Nc1nnc2c3ccccc3n(C)c2n1)c1ccc(C)o1	-2	-1	-1	0	-1	x	x
Cc1cc(NC(=O)C2COc3ccccc3O2)no1 (stereo unspecified)	2	1	19*	4	-1	5	0
SMILES	DAX1 inh-1	DAX1 inh-2	hgDAF-12 ag	hcDAF12 agonist	ssDAF-12 act	hgDAF12 ag	LXRb DAF12 ctr
Cc1nn(-c2ccccc2)c2sc(C(=O)N3CCC4(CC3)OCCO4)cc12	x	0	2	-3	-1	x	x
O=c1[nH]c(-c2ccncc2)nc2ccccc12	-1	0	3	1	0	x	x
COc1ccc(NC(=O)c2cc3ccccc3cc2O)cc1	2	1	15*	3	0	16*	0
N#Cc1ccc(C(=O)Nc2nnc(-c3ccco3)o2)cc1	0	0	7	0	-2	x	x
O=C(CSc1nnc(-c2cccs2)o1)c1ccc2c(c1)OCO2	x	0	-1	0	-1	x	x
O=c1[nH]c2ccccc2nc1/C=C/c1ccc(F)cc1	2	2	16*	4	-1	11*	0
COc1cccc(/C=C/C(=O)OCC(=O)c2ccc(C)c(C)c2)c1OC	0	-1	0	-1	-1	x	x
S=C(NCc1ccco1)Nc1ccc(Cl)cc1Cl	0	0	6	0	-1	x	x
COc1ccccc1Cc1c(-c2ccc(Cl)cc2)nc2ccc(C)cn12	x	3	14*	6.1*	1.2*	15*	1
Cn1c(=NC(=O)CN2C(=O)C3CC=CCC3C2=O)sc2ccccc21 (stereo unspecified)	-1	0	0	2	0	x	x
Cc1cc(NC(=O)c2cccc(F)c2)ncc1NC(=O)c1ccco1	0	2	15*	3	0	12*	1
O=C(/C=C/c1ccc(Cl)c(Cl)c1)NC1=NCCS1	1	1	13*	3	0	10*	0
COc1cc2c(c3c1c(=O)c1cccc(F)c1n3C)C=CC(C)(C)O2	x	-2	-4	0	-2	x	x
Cc1ccccc1NC(=O)c1cnc2ccccn2c1=O	-1	4.2*	16*	4	0	16*	1
CC(C)Cc1ccc(/C=C/C(=O)NC2CC2)cc1	0	3	13*	4	1	12*	0
Cc1nc2ccc(S(=O)(=O)Nc3cc(-c4nc5cccnc5s4)ccc3C)cc2s1	1	3	17*	5	0	10	0
O=[N+]([O-])c1ccc(NN=Cc2ccc3c(c2)OCO3)nc1	7.2*	3	15*	4	0	17*	1
COc1ccccc1-c1cccc2c3c([nH]c12)[C@@H]1C[C@H]2[C@@H](C(=O)N1CC3)[C@H](C)ON2C	x	0	1	0	-1	x	x
COC(=O)C1CN(Cc2ccc(OC)cc2)CCS(=O)(=O)N1Cc1ccc(OC)cc1 (stereo unspecified)	x	-2	-2	0	-1	x	x
Cn1c(N)c(C(=O)Nc2ccc3ccccc3c2)sc1=S	3	2	15*	3	-1	13*	1
CCCCN1C(=O)/C(=C/C=C2\SCCN2C)SC1=S	3	3	14*	0	0	10	1
COc1cccc(C(=O)Nc2nc(C)cs2)c1	1	2	15*	2	0	14*	1
